Measured values: PubChem BioAssay (Tox21)
Results filed as inconclusive are left out. The source made the active and inactive calls. Unless noted, the call rests on the fitted dose curve; in most records, active means well fitted curve in the direction sought with a large enough effect in the repeat runs; inconclusive means weak or mixed curves; inactive means no such curve, though single readings can be large; an effect the other way counts as inactive or inconclusive.

How the values were obtained:
[1] = qHTS assay to identify aromatase inhibitors - cell viability counter screen (AID 743084);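 further: cells stimulated with testosterone during compound exposure; nearly all actives have a fitted effect of over 55% in size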; further: potency means the concentration at half of the fitted maximal effect
[2] = biological target: Aryl hydrocarbon receptor (Homo sapiens) (UniProt P35869); experiment: qHTS assay to identify small molecule that activate the aryl hydrocarbon receptor (AhR) signaling pathway (AID 743085); further: potency means the concentration at half of the fitted maximal effect; nearly all actives have a fitted effect of over 15% in size
How it was run: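 Stably transfected human liver carcinoma cells (HG2L7.5c1; 20 DRE-firefly luciferase) were incubated 5 h, dosed, and kept 24 h at 37C. Agonism was scored from increased luciferase luminescence.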

[3] = biological target: Peroxisome proliferator-activated receptor gamma (Homo sapiens) (UniProt P37231); experiment: qHTS assay to identify small molecule agonists of the peroxisome proliferator-activated receptor gamma (PPARg) signaling pathway (AID 743094; active means well fitted activation curve with a large enough effect in the signal ratio in the repeat runs, not every such curve was filed as active; the % refers to the signal ratio)
How it was run: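 Agonist activity was taken from a beta-lactamase reporter (FRET substrate, 1 h at room temperature) in HEK293H cells carrying a PPARg UAS-bla construct. Compounds in DMSO were incubated 17 h at 37C after a 5 h cell pre-incubation.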

[4] = qHTS assay to identify small molecule antagonists of the peroxisome proliferator-activated receptor gamma (PPARg) signaling pathway - cell viability counter screen (AID 743194); further: nearly all actives have a fitted effect of over 55% in size
How it was run: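 PPARg-UAS-bla HEK293H cells were plated, rested 5 h at 37 C, then treated with compounds plus rosiglitazone (50 nM final) for 17 h at 37 C; viability was then read by CellTiter-Glo luminescence after 30 min at room temperature.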

[5] = qHTS assay for small molecule agonists of the antioxidant response element (ARE) signaling pathway - cell viability counter screen (AID 743203; calls by dose curve; further: nearly all actives have a fitted effect of over 55% in size; further: potency means the concentration at half of the fitted maximal effect)
How it was run: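 Viability counter screen: CellTiter-Glo luminescence, read after 30 min at room temperature, in ARE-bla HepG2 wells. Compound exposure lasted 16 h at 37C/5% CO2, following a 5 h pre-incubation of the cells after plating.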

[6] = qHTS assay for small molecule activators of the heat shock response signaling pathway - cell viability counter screen (AID 743209); further: nearly all actives have a fitted effect of over 50% in size
How it was run: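 Cytotoxicity counter screen run in the same wells as the heat-shock bla reporter assay: HeLa HSE-bla cells, 5 h compound exposure at 37 C, viability read by CellTiter-Glo luminescence.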

[7] = qHTS assay to identify small molecule that activate the aryl hydrocarbon receptor (AhR) signaling pathway - cell viability counter screen (AID 743086);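 further: HepG2 liver cells carrying the AhR DRE luciferase reporter; series mostly up to about 70 µM; nearly all actives have a fitted effect of over 45% in size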
How it was run: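 HepG2-AhR-luc (HG2L7.5c1) cells, 4000/well, were preincubated 5 h at 37C, exposed to compound in qHTS format for 24 hr at 37C, then given CellTiter-Fluor for 30 min; viability was read as fluorescence in the reporter wells.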

[8] = qHTS assay for small molecule agonists of the antioxidant response element (ARE) signaling pathway (AID 743202; active means well fitted activation curve with a large enough effect in the signal ratio in the repeat runs, not every such curve was filed as active; the % refers to the signal ratio)
How it was run: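 Steps: seed ARE-bla HepG2 cells (2,000/well); incubate 5 h at 37 C; add compounds by pin tool; incubate 16 h at 37 C; add FRET substrate; read fluorescence after 2 h at RT.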

[9] = qHTS assay for small molecule activators of the heat shock response signaling pathway (AID 743210; active means well fitted activation curve with a large enough effect in the signal ratio in the repeat runs, with a control signal flat, not every such curve was filed as active; the % refers to the signal ratio;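 further: HeLa cells with beta-lactamase reporter driven by heat shock elements; series mostly up to about 63 µM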)
How it was run: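 Activation of heat shock element-controlled beta-lactamase expression is measured in HeLa cells by LiveBLAzer FRET fluorescence, with compound exposure lasting 5 h at 37 C and substrate loading 2.5 h at room temperature.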

[10] = biological target: Peroxisome proliferator-activated receptor gamma (Homo sapiens) (UniProt P37231); experiment: qHTS assay to identify small molecule antagonists of the peroxisome proliferator-activated receptor gamma (PPARg) signaling pathway (AID 743191; calls by dose curve; further: series mostly up to about 63 µM; nearly all actives have a fitted effect of over 30% in size)
How it was run: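 GeneBLAzer PPARg UAS-bla HEK293H cells carrying a UAS-driven beta-lactamase reporter were plated at 3000 cells/well, preincubated 5 h at 37C, then given compound for 17 h at 37C; LiveBLAzer B/G FRET substrate was read after 1 h at room temperature.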

Measured: Potency

Peroxisome proliferator-activated receptor gamma (Homo sapiens), sequence (P37231 whole entry, looked up): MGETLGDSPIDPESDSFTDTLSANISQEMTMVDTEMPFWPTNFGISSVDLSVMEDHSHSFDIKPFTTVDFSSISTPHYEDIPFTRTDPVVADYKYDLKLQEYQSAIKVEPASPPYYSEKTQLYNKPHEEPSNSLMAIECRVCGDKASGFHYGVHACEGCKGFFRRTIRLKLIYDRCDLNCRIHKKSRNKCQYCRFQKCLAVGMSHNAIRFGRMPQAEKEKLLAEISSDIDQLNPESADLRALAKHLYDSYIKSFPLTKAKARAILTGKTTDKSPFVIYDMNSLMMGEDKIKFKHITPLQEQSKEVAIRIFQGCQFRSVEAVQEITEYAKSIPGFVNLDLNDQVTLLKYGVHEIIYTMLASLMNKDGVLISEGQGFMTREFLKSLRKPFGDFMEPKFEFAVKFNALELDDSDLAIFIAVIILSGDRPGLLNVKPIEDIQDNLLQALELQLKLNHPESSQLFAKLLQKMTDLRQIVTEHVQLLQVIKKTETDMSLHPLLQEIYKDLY
Aryl hydrocarbon receptor (Homo sapiens), sequence (P35869 whole entry, looked up): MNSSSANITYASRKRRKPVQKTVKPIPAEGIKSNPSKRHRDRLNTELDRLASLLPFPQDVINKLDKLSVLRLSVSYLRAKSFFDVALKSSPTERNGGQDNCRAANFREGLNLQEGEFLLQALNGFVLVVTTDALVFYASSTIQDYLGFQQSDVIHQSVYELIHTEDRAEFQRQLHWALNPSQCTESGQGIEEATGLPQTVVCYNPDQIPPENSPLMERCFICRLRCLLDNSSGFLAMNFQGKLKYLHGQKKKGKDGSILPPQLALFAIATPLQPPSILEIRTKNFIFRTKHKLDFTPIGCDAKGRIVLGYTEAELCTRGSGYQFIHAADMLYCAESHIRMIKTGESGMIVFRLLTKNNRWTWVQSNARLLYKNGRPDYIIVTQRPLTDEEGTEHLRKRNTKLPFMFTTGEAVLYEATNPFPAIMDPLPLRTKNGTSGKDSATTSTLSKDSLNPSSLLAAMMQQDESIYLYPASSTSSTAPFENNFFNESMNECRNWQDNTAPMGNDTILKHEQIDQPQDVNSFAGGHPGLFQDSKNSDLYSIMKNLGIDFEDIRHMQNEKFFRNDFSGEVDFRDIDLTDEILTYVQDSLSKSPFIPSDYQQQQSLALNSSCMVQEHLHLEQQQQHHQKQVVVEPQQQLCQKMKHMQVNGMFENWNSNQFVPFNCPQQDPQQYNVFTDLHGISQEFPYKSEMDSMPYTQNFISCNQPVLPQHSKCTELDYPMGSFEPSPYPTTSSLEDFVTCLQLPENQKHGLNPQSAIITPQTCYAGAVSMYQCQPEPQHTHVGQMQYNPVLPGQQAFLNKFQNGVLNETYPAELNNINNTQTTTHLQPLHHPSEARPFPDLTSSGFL

Nc1ccc(Oc2ccc(N)c(N)c2)cc1
inactive: [1] | [3] | [4] | [5] | [6]
active: [2] 1.54 µM

Cc1ccc(C(C)C)cc1O
not listed: [2] | [10]
inactive: all other assays above

CC(C)C[C@H](NC(=O)OCC1c2ccccc2-c2ccccc21)C(=O)O
not listed: [2] | [3] | [10]
inactive: all other assays above

COC(=O)c1ccc(OC)cc1
inactive: [1] | [7] | [10] | [4] | [8] | [9]

CC/C=C\CCOC(=O)C(C)C
inactive: [1] | [7] | [3] | [5] | [6] | [9]

CC(CNC1CCCCC1)OC(=O)c1ccccc1 (stereo not given)
not listed: [2] | [7] | [10]
inactive: all other assays above

NC(=O)Cc1cccc(C(=O)c2ccccc2)c1N
inactive: [1] | [7] | [3] | [4] | [8] | [9]

c1ccc(CN(CC2=NCCN2)c2ccccc2)cc1
inactive: [1] | [3] | [4] | [5] | [6] | [9]

OCc1c2ccccc2cc2ccccc12
inactive: [1] | [3] | [4] | [5] | [6]

CCCCNc1ccc(C(=O)OCCN(CC)CC)cc1
not listed: [2] | [8] | [10]
inactive: all other assays above

COc1ccc(Nc2ccc(OC)cc2)cc1
not listed: [2] | [5] | [10]
inactive: all other assays above

CC(C)Nc1nc(N)nc(Cl)n1
inactive: [1] | [7] | [3] | [4] | [8] | [6]

CCN1CC(CCN2CCOCC2)C(c2ccccc2)(c2ccccc2)C1=O (stereo not given)
not listed: [2] | [8] | [10]
inactive: all other assays above

Nc1cccc(S(=O)(=O)O)c1
not listed: [2] | [10]
inactive: all other assays above

COC(=O)c1ccc2cc(C(=O)OC)ccc2c1
inactive: [1] | [3] | [10] | [4] | [8] | [5]

CC(=O)N(CC(O)CN(C(C)=O)c1c(I)c(C(=O)NCC(O)CO)c(I)c(C(=O)NCC(O)CO)c1I)c1c(I)c(C(=O)NCC(O)CO)c(I)c(C(=O)NCC(O)CO)c1I (stereo not given)
inactive: [1] | [3] | [10] | [8] | [5] | [6]

CCOC(=O)COc1ccc2c(c1)CC(NCC(O)c1cccc(Cl)c1)CC2 (stereo not given)
inactive: [3] | [10]
active: [1] 21.9 µM | [5] 48.9 µM

CCN(CCCc1ccccc1)CCCc1ccccc1
inactive: [1] | [7] | [3] | [5] | [6] | [9]

CCOC(=O)C(Br)c1ccccc1 (stereo not given)
not listed: [2] | [8] | [10]
inactive: all other assays above

FC(F)(F)c1ccccc1
inactive: [1] | [7] | [10] | [4] | [5] | [9]

Cc1ccc(C)c(N)c1
inactive: [1] | [7] | [3] | [4] | [5] | [6]

CC(C)NCC(O)COc1ccc(CCOCC2CC2)cc1 (stereo not given)
inactive: [1] | [7] | [4] | [8] | [6]

O=c1[nH]c(=O)n([C@H]2C[C@H](O)[C@@H](CO)O2)cc1C(F)(F)F
inactive: [1] | [7] | [4] | [5] | [6]

Cn1cnc2c(F)c(Nc3ccc(Br)cc3Cl)c(C(=O)NOCCO)cc21
not listed: [2] | [7] | [8]
inactive: all other assays above

CCN(CC)CCOc1ccc(Cc2ccccc2)cc1
not listed: [2] | [7] | [8]
inactive: all other assays above

CN(CCCN1c2ccccc2CCc2ccccc21)CC(=O)c1ccc(Cl)cc1
inactive: [1] | [10] | [4]

CCCCCCCCCC/C=C/C#N
inactive: [1] | [7] | [3] | [4] | [5]

CCCOCCC
not listed: [2] | [7] | [10]
inactive: all other assays above

O=[N+]([O-])c1nccn1CO[C@@H](CO)[C@H](O)CO
not listed: [2] | [7] | [10]
inactive: all other assays above

ICCc1ccccc1
not listed: [2] | [5] | [10]
inactive: all other assays above

CC(C)NC[C@@H](O)COc1cccc2ccccc12
inactive: [1] | [7] | [4] | [5] | [6] | [9]

CCCN(CCC)C(=O)C(CCC(=O)O)NC(=O)c1ccccc1 (stereo not given)
not listed: [2] | [10]
inactive: all other assays above

CCOc1ccccc1N
not listed: [2] | [5] | [10]
inactive: all other assays above

CCCCNc1cc(C(=O)O)cc(S(N)(=O)=O)c1Oc1ccccc1
not listed: [2] | [3] | [10]
inactive: all other assays above

O=CCCc1ccccc1
inactive: [1] | [7] | [4] | [8] | [5]

Cc1cc2c(s1)Nc1ccccc1N=C2N1CCN(C)CC1
inactive: [3] | [10] | [4] | [5] | [6]
active: [1] 23.7 µM

O=C1CCN(c2ccccc2)N1
inactive: [1] | [7] | [4] | [8] | [5]

CN(C)Cc1ccccc1
not listed: [2] | [6] | [10]
inactive: all other assays above

COc1ccccc1N1CCN(CCCNc2cc(=O)n(C)c(=O)n2C)CC1
inactive: [1] | [7] | [3] | [4] | [5] | [6]

Cc1ccccc1C(=O)Nc1ccc(C(=O)N2CCCC(O)c3cc(Cl)ccc32)c(C)c1 (stereo not given)
not listed: [2] | [3] | [7]
inactive: all other assays above
